The record followed here is the supplement of paper PMC10037445.

Assay [1] deals with RAW-Dual. Description: NF-kB SEAP reporter activity, fold change vs agonist alone; higher = enhanced NF-kB activity. A digest of the protocol:
(§1)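 RAW-Dual macrophages were seeded in DMEM at 50,000 cells/well in 384-well plates, given 50 nL of library stock by pin tool, and given a PRR agonist 1 h later. Plates were held at 37 °C, 5% CO2 for 20 hours, after which supernatant was read for IRF by QuantiLuc luminescence and for NF-κB by QuantiBlue absorbance at 620 nm. Reporter activity is expressed as fold change over wells that received agonist alone. A well was called cytotoxic when IncuCyte confluency fell below 70% of agonist controls in both mask sets.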

Assay [2] has as its system RAW-Dual. Description: NF-kB SEAP reporter activity, fold change vs agonist alone; cytotoxicity flag (confluency mask): cytotoxic (confluency <70% of control); library stock concentration (final ~1000-fold dilution): 10 mM; higher = enhanced NF-kB activity. A digest of the protocol: as §1
Assay [3] concerns RAW-Dual. Kind of assay: NF-kB SEAP reporter activity, fold change vs agonist alone; cytotoxicity flag (confluency mask): not cytotoxic; library stock concentration (final ~1000-fold dilution): 10 mM; higher = enhanced NF-kB activity. Summed up: as §1
Assay [4] relates to RAW-Dual. Description: NF-kB SEAP reporter activity, fold change vs agonist alone; cytotoxicity flag (confluency mask): not cytotoxic; library stock concentration (final ~1000-fold dilution): .1 mM; higher = enhanced NF-kB activity. A digest of the protocol: as §1
[5] abbreviates: library stock concentration (final ~1000-fold dilution): 10 mM, cytotoxicity flag (confluency mask): cytotoxic (confluency <70% of control), agonist: Imiquimod (TLR7) […].
Where [6] appears, read: library stock concentration (final ~1000-fold dilution): 10 mM, cytotoxicity flag (confluency mask): cytotoxic (confluency <70% of control), agonist: MPLA (TLR4) […].
The mark [7] stands for this setting: agonist: ODN 1826 (TLR9) 0.5 ug/mL.
[8] abbreviates: agonist: Pam2CSK4 (TLR2/6) 0.1 ug/mL.
The mark [9] stands for this setting: agonist: Pam3CSK4 (TLR2/1) 0.1 ug/mL.
Setting [10] is: library stock concentration (final ~1000-fold dilution): 10 mM, cytotoxicity flag (confluency mask): not cytotoxic, agonist: Imiquimod (TLR7) […].
Setting [11] is: library stock concentration (final ~1000-fold dilution): 10 mM, cytotoxicity flag (confluency mask): not cytotoxic, agonist: MPLA (TLR4) […].

Structures are written as SMILES. Whole data set: some 2,900 compounds, median “NF-kB SEAP reporter activity, fold change vs agonist alone” near 0.99, cut for the highest 2% near 2.6. This excerpt belongs to a sample that is enriched for the highest values.

On to `Cc1sc2c(c1C)C(c1ccc(Cl)cc1)=NC(CC(=O)OC(C)(C)C)c1nnc(C)n1-2` (stereo not drawn), for which the “NF-kB SEAP reporter activity” value was 2.49 in the assay on RAW-Dual [1] (setting [5]); 2.26 in the assay on RAW-Dual [1] (setting [6]); 2.05 in the assay on RAW-Dual [2] (agonist: LPS (TLR4) 0.1 ug/mL); 1.9 in the assay on RAW-Dual [2] (setting [7]); 0.784 in the assay with RAW-Dual [2] (setting [8]); 1.19 with RAW-Dual [2] (setting [9]).

Turning to `O.O=C1C=CCC2C3CCCN4CCCC(CN12)C34` (stereo not drawn), the “NF-kB SEAP reporter activity” value with RAW-Dual [1] (setting [10]) came out at 0.531; in the assay with RAW-Dual [1] (setting [11]), 0.792; in the assay on RAW-Dual [3] (agonist: LPS (TLR4) 0.1 ug/mL), 1.41; in the assay on RAW-Dual [3] (setting [7]), 0.558; with RAW-Dual [3] (setting [8]), 0.957; in the assay on RAW-Dual [3] (setting [9]), 1.11.

On to `Cc1sc2c(c1C)C(c1ccc(Cl)cc1)=NC(CC(=O)Nc1ccc(O)cc1)c1nnc(C)n1-2` (stereo not drawn), for which the “NF-kB SEAP reporter activity” value is 1.49 with RAW-Dual [1] (setting [10]); 2.56 in the assay with RAW-Dual [1] (setting [11]); 3.19 in the assay with RAW-Dual [3] (agonist: LPS (TLR4) 0.1 ug/mL); 2.24 in the assay on RAW-Dual [3] (setting [7]); 0.856 with RAW-Dual [3] (setting [8]); 1.74 in the assay on RAW-Dual [3] (setting [9]).

With `CC1=CC2Cc3[nH]c(=O)ccc3C3(C1)NCCCC23` (stereo not drawn), the “NF-kB SEAP reporter activity” value came to 0.933 in the assay with RAW-Dual [1] (setting [10]); 1.03 in the assay with RAW-Dual [1] (setting [11]); 1.12 in the assay with RAW-Dual [3] (agonist: LPS (TLR4) 0.1 ug/mL); 0.952 in the assay on RAW-Dual [3] (setting [7]); 1.11 in the assay on RAW-Dual [3] (setting [8]); 1.22 with RAW-Dual [3] (setting [9]).

On to `CCNC(=O)CC1N=C(c2ccc(Cl)cc2)c2cc(OC)ccc2-n2c(C)nnc21` (stereo not drawn), for which the “NF-kB SEAP reporter activity” value is 1.41 with RAW-Dual [1] (setting [10]); 2.47 in the assay on RAW-Dual [1] (setting [11]); 2.57 in the assay on RAW-Dual [3] (agonist: LPS (TLR4) 0.1 ug/mL); 1.9 in the assay on RAW-Dual [3] (setting [7]); 0.886 with RAW-Dual [3] (setting [8]); 1.43 with RAW-Dual [3] (setting [9]).

`Cc1sc2c(c1C)C(c1ccc(Cl)cc1)=NC(CC(N)=O)c1nnc(C)n1-2` (stereo not drawn): the “NF-kB SEAP reporter activity” value with RAW-Dual [1] (setting [10]) is 1.43; in the assay on RAW-Dual [1] (setting [11]), 2.38; in the assay with RAW-Dual [3] (agonist: LPS (TLR4) 0.1 ug/mL) it was 2.51; with RAW-Dual [3] (setting [7]) it was 1.97; in the assay with RAW-Dual [3] (setting [8]) it was 0.734; in the assay with RAW-Dual [3] (setting [9]), 1.69.

In the case of `O=C(CBr)N1CC([N+](=O)[O-])([N+](=O)[O-])C1`, the “NF-kB SEAP reporter activity” value in the assay on RAW-Dual [1] (setting [5]) is 0.542; with RAW-Dual [1] (setting [6]), 0.295; with RAW-Dual [2] (agonist: LPS (TLR4) 0.1 ug/mL), 0.335; in the assay on RAW-Dual [2] (setting [7]), 0.252; with RAW-Dual [2] (setting [8]), 0.0912; in the assay with RAW-Dual [2] (setting [9]), 0.189.

Take `Cc1c(C(C)C2NCC(C)CC2O)ccc2c1CC1C2CC=C2CC(O)CCC21C` (stereo not drawn): the “NF-kB SEAP reporter activity” value in the assay on RAW-Dual [1] (setting [10]) was found to be 0.945; in the assay with RAW-Dual [1] (setting [11]), 1.15; in the assay on RAW-Dual [3] (agonist: LPS (TLR4) 0.1 ug/mL), 1.1; in the assay with RAW-Dual [3] (setting [7]), 1.02; in the assay with RAW-Dual [3] (setting [8]) it was 0.866; in the assay with RAW-Dual [3] (setting [9]), 1.03.

As for `COc1ccc(CC2NCC(O)C2OC(C)=O)cc1` (stereo not drawn), the “NF-kB SEAP reporter activity” value with RAW-Dual [1] (setting [5]) stood at 0.133; with RAW-Dual [1] (setting [6]), 0.231; in the assay on RAW-Dual [2] (agonist: LPS (TLR4) 0.1 ug/mL), 0.216; in the assay with RAW-Dual [2] (setting [7]) it was 0.171; in the assay with RAW-Dual [2] (setting [8]) it was 0.0635; in the assay on RAW-Dual [2] (setting [9]) it was 0.145.

For `COc1ccc2c(c[n+](C)c3c4cc5c(cc4ccc23)OCO5)c1OC.Cl`, the “NF-kB SEAP reporter activity” value in the assay on RAW-Dual [1] (setting [10]) came out at 0.228; with RAW-Dual [1] (setting [11]), 0.224; in the assay with RAW-Dual [3] (agonist: LPS (TLR4) 0.1 ug/mL) it was 0.278; in the assay with RAW-Dual [3] (setting [7]), 0.195; with RAW-Dual [3] (setting [8]) it was 0.15; in the assay with RAW-Dual [3] (setting [9]), 0.163.

In the case of `O=c1[nH]c2ccccc2n1C1CCN(Cc2ccc(-c3nc4cc5nc[nH]c5cc4nc3-c3ccccc3)cc2)CC1`, the “NF-kB SEAP reporter activity” value was 0.45 in the assay with RAW-Dual [1] (setting [10]); 1.05 in the assay on RAW-Dual [1] (setting [11]); 1.2 in the assay with RAW-Dual [3] (agonist: LPS (TLR4) 0.1 ug/mL); 0.187 in the assay on RAW-Dual [3] (setting [7]); 0.317 with RAW-Dual [3] (setting [8]); 0.427 in the assay on RAW-Dual [3] (setting [9]).

Regarding `Br.COc1ccc2c(c1)C13CCCCC1C(C2)N(C)CC3.O` (stereo not drawn), the “NF-kB SEAP reporter activity” value in the assay with RAW-Dual [1] (setting [11]) was 0.902; with RAW-Dual [3] (agonist: LPS (TLR4) 0.1 ug/mL) it was 0.802; in the assay on RAW-Dual [3] (setting [7]) it was 0.615; with RAW-Dual [3] (setting [8]) it was 0.806; in the assay on RAW-Dual [3] (setting [9]), 0.824.

As to `Br.CN1C2CC(OC(=O)C(CO)c3ccccc3)CC1C1OC12.O.O.O` (stereo not drawn), the “NF-kB SEAP reporter activity” value in the assay on RAW-Dual [1] (setting [10]) was 0.88; with RAW-Dual [1] (setting [11]) it was 1.09; in the assay with RAW-Dual [3] (agonist: LPS (TLR4) 0.1 ug/mL), 0.989; in the assay on RAW-Dual [3] (setting [7]), 0.789; with RAW-Dual [3] (setting [8]) it was 1.04; in the assay on RAW-Dual [3] (setting [9]), 1.12.

In the case of `Cc1cccc(-c2ccnc3c(C(N)=O)cnn23)c1`, the “NF-kB SEAP reporter activity” value with RAW-Dual [1] (library stock concentration (final ~1000-fold dilution): .1 mM, cytotoxicity flag (confluency mask): not cytotoxic, agonist: Imiquimod (TLR7) […]) amounted to 0.791; with RAW-Dual [1] (library stock concentration (final ~1000-fold dilution): .1 mM, cytotoxicity flag (confluency mask): not cytotoxic, agonist: MPLA (TLR4) […]), 1.15; in the assay with RAW-Dual [4] (agonist: LPS (TLR4) 0.1 ug/mL) it was 1.21; in the assay on RAW-Dual [4] (setting [7]), 1.28; in the assay on RAW-Dual [4] (setting [8]), 1.25; in the assay with RAW-Dual [4] (setting [9]) it was 1.13.
